What was measured:
[1] = biological target: Serine/threonine-protein kinase PAK 6 (Homo sapiens) (UniProt Q9NQU5); settings: at 1 µM;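 also: values are mean percent inhibition of PAK6 kinase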
[2] = test system: Tyrosine-protein kinase ABL1 (Homo sapiens), P00519 [E255K]; settings: at 0.1 µM
[3] = test system: Tyrosine-protein kinase ABL1 (Homo sapiens), P00519 [E255K]; settings: at 1 µM
[4] = test system: Tyrosine-protein kinase ABL1 (Homo sapiens), P00519 [H396P]; settings: at 0.1 µM
[5] = test system: Tyrosine-protein kinase ABL1 (Homo sapiens), P00519 [H396P]; settings: at 1 µM
[6] = test system: Tyrosine-protein kinase ABL1 (Homo sapiens), P00519 [M351T]; settings: at 0.1 µM
[7] = test system: Tyrosine-protein kinase ABL1 (Homo sapiens), P00519 [M351T]; settings: at 1 µM
[8] = test system: Tyrosine-protein kinase ABL1 (Homo sapiens), P00519 [Q252H]; settings: at 0.1 µM
[9] = test system: Tyrosine-protein kinase ABL1 (Homo sapiens), P00519 [Q252H]; settings: at 1 µM
[10] = test system: Tyrosine-protein kinase ABL1 (Homo sapiens), P00519 [T315I]; settings: at 0.1 µM
[11] = test system: Tyrosine-protein kinase ABL1 (Homo sapiens), P00519 [T315I]; settings: at 1 µM
[12] = test system: Tyrosine-protein kinase ABL1 (Homo sapiens), P00519 [Y253F]; settings: at 0.1 µM
[13] = test system: Tyrosine-protein kinase ABL1 (Homo sapiens), P00519 [Y253F]; settings: at 1 µM
[14] = biological target: Tyrosine-protein kinase ABL1 (Homo sapiens) (UniProt P00519); settings: at 0.1 µM
[15] = biological target: Tyrosine-protein kinase ABL1 (Homo sapiens) (UniProt P00519); settings: at 1 µM
[16] = biological target: ALK tyrosine kinase receptor (Homo sapiens) (UniProt Q9UM73); settings: at 0.1 µM
[17] = biological target: ALK tyrosine kinase receptor (Homo sapiens) (UniProt Q9UM73); settings: at 1 µM
[18] = biological target: Tyrosine-protein kinase ABL2 (Homo sapiens) (UniProt P42684); settings: at 0.1 µM
[19] = biological target: Tyrosine-protein kinase ABL2 (Homo sapiens) (UniProt P42684); settings: at 1 µM
[20] = biological target: Tyrosine-protein kinase receptor UFO (Homo sapiens) (UniProt P30530); settings: at 0.1 µM;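 also: values are mean percent inhibition of AXL from the GSK PKIS screen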
Chain of Tyrosine-protein kinase receptor UFO (Homo sapiens) (P30530 whole entry): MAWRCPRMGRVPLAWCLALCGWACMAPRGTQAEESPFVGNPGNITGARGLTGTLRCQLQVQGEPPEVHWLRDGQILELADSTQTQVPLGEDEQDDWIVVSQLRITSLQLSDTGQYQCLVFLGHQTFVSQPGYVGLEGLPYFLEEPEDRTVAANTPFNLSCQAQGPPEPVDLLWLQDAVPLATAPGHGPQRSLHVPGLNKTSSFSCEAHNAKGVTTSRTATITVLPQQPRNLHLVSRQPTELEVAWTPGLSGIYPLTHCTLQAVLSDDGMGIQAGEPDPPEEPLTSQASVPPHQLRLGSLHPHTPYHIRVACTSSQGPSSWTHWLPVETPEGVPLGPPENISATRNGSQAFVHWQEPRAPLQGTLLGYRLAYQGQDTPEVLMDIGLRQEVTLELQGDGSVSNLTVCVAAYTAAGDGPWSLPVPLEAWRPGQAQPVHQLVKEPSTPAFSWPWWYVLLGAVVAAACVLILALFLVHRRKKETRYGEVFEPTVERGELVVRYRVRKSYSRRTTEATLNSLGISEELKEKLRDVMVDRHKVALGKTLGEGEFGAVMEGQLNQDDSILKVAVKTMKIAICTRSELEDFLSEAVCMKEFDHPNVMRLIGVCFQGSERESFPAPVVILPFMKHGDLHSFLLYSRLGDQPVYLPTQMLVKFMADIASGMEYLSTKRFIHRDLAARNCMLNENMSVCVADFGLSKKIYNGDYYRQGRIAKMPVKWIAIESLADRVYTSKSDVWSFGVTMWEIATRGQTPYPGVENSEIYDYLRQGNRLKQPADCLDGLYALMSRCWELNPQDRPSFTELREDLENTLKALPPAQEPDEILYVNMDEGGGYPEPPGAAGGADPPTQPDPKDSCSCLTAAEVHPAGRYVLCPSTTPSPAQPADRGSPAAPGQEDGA

Chain of Tyrosine-protein kinase ABL2 (Homo sapiens) (P42684 whole entry): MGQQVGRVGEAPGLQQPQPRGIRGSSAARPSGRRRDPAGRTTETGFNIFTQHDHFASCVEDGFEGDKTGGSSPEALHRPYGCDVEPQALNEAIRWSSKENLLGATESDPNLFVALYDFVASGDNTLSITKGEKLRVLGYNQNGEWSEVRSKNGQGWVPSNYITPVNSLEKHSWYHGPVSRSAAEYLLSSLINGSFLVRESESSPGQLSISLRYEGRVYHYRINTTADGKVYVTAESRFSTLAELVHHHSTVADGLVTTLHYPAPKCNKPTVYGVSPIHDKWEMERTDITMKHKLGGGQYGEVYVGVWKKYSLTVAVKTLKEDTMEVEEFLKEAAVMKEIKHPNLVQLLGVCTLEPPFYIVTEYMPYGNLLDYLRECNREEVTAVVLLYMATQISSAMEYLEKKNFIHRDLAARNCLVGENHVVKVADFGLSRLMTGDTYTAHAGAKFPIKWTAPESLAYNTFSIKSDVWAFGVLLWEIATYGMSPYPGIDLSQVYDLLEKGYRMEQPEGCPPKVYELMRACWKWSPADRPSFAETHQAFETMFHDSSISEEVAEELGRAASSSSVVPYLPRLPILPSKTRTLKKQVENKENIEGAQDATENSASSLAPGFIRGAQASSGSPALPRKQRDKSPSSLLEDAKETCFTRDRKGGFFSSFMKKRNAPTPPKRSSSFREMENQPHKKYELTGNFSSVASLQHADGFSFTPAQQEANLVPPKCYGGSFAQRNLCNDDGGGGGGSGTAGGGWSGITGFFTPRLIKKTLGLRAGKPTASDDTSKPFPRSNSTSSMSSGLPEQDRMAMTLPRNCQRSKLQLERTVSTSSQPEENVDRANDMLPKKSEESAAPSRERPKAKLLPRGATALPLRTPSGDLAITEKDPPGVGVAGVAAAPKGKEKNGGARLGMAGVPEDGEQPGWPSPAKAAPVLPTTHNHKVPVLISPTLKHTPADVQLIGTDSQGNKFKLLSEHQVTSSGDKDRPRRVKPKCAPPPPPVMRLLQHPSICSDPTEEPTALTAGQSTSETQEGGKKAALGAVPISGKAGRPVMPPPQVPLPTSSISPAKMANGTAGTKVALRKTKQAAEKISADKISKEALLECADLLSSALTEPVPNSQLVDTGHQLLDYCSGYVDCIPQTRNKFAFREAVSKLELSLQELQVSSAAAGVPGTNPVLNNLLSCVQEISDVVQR
Chain of Serine/threonine-protein kinase PAK 6 (Homo sapiens) (Q9NQU5 whole entry, looked up): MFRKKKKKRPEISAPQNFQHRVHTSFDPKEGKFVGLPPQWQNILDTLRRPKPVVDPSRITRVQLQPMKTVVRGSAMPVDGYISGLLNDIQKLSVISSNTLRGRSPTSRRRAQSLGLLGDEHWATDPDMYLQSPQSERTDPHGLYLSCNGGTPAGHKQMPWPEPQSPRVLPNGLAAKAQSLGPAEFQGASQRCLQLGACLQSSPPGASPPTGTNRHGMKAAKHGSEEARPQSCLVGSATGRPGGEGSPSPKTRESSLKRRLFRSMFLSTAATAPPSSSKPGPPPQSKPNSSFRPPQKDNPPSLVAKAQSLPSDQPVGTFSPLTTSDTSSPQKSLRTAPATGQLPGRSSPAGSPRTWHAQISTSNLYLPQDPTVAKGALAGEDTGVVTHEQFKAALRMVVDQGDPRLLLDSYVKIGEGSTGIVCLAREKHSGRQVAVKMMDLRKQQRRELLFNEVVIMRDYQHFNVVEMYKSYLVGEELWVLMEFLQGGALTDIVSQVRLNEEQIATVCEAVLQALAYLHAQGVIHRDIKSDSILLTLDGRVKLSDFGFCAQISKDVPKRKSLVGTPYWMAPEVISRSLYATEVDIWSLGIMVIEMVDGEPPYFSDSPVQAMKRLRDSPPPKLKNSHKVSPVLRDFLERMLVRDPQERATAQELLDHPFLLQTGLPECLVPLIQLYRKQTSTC
Chain of ALK tyrosine kinase receptor (Homo sapiens) (Q9UM73 19-1620 limits assumed): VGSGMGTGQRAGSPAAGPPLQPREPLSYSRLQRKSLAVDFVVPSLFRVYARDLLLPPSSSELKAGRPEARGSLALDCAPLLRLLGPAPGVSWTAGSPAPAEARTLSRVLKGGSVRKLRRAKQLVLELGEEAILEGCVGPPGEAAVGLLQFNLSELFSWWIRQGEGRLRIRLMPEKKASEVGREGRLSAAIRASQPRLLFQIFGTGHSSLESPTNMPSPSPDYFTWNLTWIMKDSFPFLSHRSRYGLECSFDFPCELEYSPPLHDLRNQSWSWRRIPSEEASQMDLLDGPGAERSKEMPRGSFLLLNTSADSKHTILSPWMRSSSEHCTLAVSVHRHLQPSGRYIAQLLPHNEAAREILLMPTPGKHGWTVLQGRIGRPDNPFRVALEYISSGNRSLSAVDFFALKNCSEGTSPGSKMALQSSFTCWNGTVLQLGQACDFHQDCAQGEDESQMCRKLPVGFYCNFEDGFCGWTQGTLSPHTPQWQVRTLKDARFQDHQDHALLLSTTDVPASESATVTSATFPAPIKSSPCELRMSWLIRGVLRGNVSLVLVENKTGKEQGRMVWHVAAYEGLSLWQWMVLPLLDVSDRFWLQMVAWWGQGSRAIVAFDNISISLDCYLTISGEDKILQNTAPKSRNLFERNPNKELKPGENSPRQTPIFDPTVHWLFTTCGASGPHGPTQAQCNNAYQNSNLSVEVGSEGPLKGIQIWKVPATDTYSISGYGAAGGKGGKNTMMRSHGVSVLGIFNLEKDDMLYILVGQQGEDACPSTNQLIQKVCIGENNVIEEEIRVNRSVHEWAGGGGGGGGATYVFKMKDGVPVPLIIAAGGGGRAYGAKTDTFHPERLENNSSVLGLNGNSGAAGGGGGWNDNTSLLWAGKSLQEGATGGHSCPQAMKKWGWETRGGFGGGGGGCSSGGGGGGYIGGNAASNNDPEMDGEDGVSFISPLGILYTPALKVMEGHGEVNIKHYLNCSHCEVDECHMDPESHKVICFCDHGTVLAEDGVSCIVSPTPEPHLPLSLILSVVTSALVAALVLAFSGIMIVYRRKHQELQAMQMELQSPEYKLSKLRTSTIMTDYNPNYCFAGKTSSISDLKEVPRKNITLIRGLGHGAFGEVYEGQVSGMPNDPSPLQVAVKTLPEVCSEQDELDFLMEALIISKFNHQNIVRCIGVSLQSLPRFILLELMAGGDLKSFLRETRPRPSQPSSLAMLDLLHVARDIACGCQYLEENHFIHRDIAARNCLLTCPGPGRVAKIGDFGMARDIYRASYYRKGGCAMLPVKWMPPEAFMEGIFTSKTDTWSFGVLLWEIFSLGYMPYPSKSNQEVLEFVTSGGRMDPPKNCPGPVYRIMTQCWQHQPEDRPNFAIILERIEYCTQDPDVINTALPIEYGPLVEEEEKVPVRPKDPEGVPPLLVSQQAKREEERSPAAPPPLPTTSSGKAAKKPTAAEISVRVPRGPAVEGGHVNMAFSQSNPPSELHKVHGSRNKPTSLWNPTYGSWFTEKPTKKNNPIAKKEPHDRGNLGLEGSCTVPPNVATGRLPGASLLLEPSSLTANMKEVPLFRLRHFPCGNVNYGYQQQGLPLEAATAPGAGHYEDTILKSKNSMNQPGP

Structure (SMILES) | inhibition [1] | inhibition [2] | inhibition [3] | inhibition [4] | inhibition [5] | inhibition [6] | inhibition [7] | inhibition [8] | inhibition [9] | inhibition [10] | inhibition [11] | inhibition [12] | inhibition [13] | inhibition [14] | inhibition [15] | inhibition [16] | inhibition [17] | inhibition [18] | inhibition [19] | inhibition [20]
CCCN(CCS(C)(=O)=O)Cc1ccc(-c2ccc3ncnc(Nc4ccc(OCc5cccc(F)c5)c(Cl)c4)c3c2)o1 | 0.49% | 2.99% | 2.9% | 3.87% | 1.99% | 3.22% | 3.73% | 3.51% | 3.02% | 1.81% | 2.18% | 3.73% | 3.01% | 6.06% | 6.41% | 1.67% | 4.89% | 7.3% | 5.25% | -1.63%
c1ccc(COc2ccc(Nc3ncnc4ccc(-c5ccco5)cc34)cc2)cc1 | 1.25% | -0.69% | 0.29% | 0.16% | 0.64% | 0.39% | 2.41% | 0.54% | 0.07% | 1.64% | 1.49% | 0.09% | 0.37% | 2.97% | 1% | 1.38% | 2.45% | 2.41% | 4.34% | 0.76%
O=C(O[C@H]1CN[C@H](C#Cc2cc3ncnc(Nc4ccc(Cc5ccccc5)cc4)c3s2)C1)N1CCOCC1 | -5.73% | -0.19% | -0.38% | -0.52% | 0.08% | -2.99% | -0.59% | -0.95% | 1.06% | 0.08% | 0.76% | -1.94% | 2.37% | -0.06% | 0.2% | 1.1% | 0.46% | -0.08% | -0.38% | -5.65%
CCOc1ccc2c(-c3ccnc(Nc4cccc(C(F)(F)F)c4)n3)cnn2n1 | -3.51% | 2.13% | 4.02% | 2.46% | 4.74% | 0.25% | 1.69% | 2.99% | 3.05% | -0.14% | 2.2% | 2.21% | 3.23% | 3.73% | 7.89% | 2.18% | 3.1% | 2.04% | 8.28% | -3.01%
CS(=O)(=O)CCNCc1coc(-c2ccc3ncnc(Nc4ccc(OCc5ccccc5)cc4)c3c2)c1 | -4.66% | 1.64% | 0.28% | 4.11% | 4.46% | 1.21% | 1.86% | 2.14% | 4.18% | 1.94% | 4.02% | 3.03% | 2.89% | 4.85% | 7.39% | 2.87% | 9.68% | 3.06% | 4.08% | -2.71%
CCn1cc(-c2ccnc3[nH]ccc23)c(-c2cccc(NC(=O)Nc3ccc(OCc4ccccc4)cc3)c2)n1 | 3.29% | 1.22% | -1.34% | 1.15% | 3.55% | 1.36% | 3.02% | 0.71% | 2.72% | -0.6% | -0.74% | 0.58% | 0.94% | 1.03% | 2.88% | 0.6% | 0.71% | 0.39% | 6.44% | 0.7%
O=C(Nc1n[nH]c2cc(-c3ccc(F)cc3)ccc12)C1CC1 | -5.36% | 9.03% | 23.3% | 11.3% | 46.6% | 11.5% | 55.2% | 7.91% | 33.9% | 19.5% | 69.4% | 10.8% | 40.1% | 5.81% | 40.4% | 1.12% | 2.06% | 3.46% | 12.3% | -5.44%
